# Bioassay records as filed in PubChem BioAssay.
# An excerpt weighted towards active compounds, which were near 3.1% of everything screened.
# LGR2 inh = inhibitors of bursicon-induced LGR2 CRE-luciferase signal, primary screen, cell-based, HEK293, CRE-luciferase reporter, bursicon stimulation | inhibition, % at 9.99 µM | bursicon-stimulated, 4 h | 380,000 compounds, 0.35% hits | Drosophila bursicon receptor LGR2 (rickets) | AID 720647, 2013;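 active = drop in luminescence signal, shown as inhibition above about 50% in the replicate tests, limit read from the data, passing the limit was not always enough; inconclusive = probably only some replicates passing the limit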;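 also: agonist challenge used bursicon conditioned medium at about half maximal strength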
# PAX8 inh HTS = inhibitors of PAX8-driven TPO luciferase reporter, primary screen, RMG-I cells, single concentration. SteadyGlo, 24 h. inhibition, % at 12.6 µM. 360,000 compounds, 1.2% hits. AID 652154, 2013;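 active = mean replicate inhibition at least 60% with every replicate also reaching 60%; inconclusive = only one of the two criteria is met; inactive = mean below 60% and not all replicates reaching 60%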;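 also: luciferase light reporting Pax8 driven TPO promoter activity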
# TROY NFkB inh = inhibitors of TROY-driven NF-kB signaling, primary screen, Q293 LMP1-TROYcd cells, NF-kB luciferase, uHTS; inhibition, % at 10 µM; 360,000 compounds, 0.98% hits; AID 1347056, 2019; Q293 LMP1-TROYcd NF-kB luciferase reporter, 4 h;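 active = compounds whose plate-normalised and pattern-corrected inhibition of the luciferase reporter signal at the single screening dose is 50% or more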
# TWEAK Fn14 block = inhibitors of TWEAK-Fn14 signaling, primary screen, luciferase reporter cells, uHTS; 360,000 compounds, 2% hits; inhibition, % at 10 µM; TWEAK-stimulated Fn14 reporter cells, luciferase luminescence, 8 h; in the data active = inhibition above about 50%
# LMP1 NFkB inh = EBV LMP1-driven NF-kappaB luciferase reporter inhibitors, primary screen, cell-based, luminescence, single point; LMP1-induced NF-kappaB luciferase reporter cells; inhibition, % at 12.5 µM; 350,000 compounds, 0.69% hits; in the data active = inhibition above about 41%; inconclusive = no clear call, values can overlap the other calls
# EWS-Fli block = EWS/Fli-driven NR0B1 reporter inhibitors, primary screen, A673 cells, NR0B1 luciferase, luminescence, MLPCN library; inhibition, % at 12.6 µM; 350,000 compounds, 0.67% hits; viability-normalised;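 active = mean inhibition of at least 50% after viability correction, with every replicate also passing that limit; inconclusive = mean reaches 50% but only one of two replicates passes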;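 also: firefly luciferase signal divided by Alamar Blue viability fluorescence both relative to DMSO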
# Hits are given with their value; n = inactive; u = inconclusive; x = no result shown; ! = repeats disagree.
SMILES,LGR2 inh,PAX8 inh HTS,TROY NFkB inh,TWEAK Fn14 block,LMP1 NFkB inh,EWS-Fli block
C(=C\CSc1nnnn1-c1ccccc1)/CSc1nnnn1-c1ccccc1,x,x,n,n,n,x
CC(C)(C)c1ccc2c(c1)C(=O)c1ccccc1C2=O,n,n,52.5,n,n,n
O=C(Nc1nc(-c2ccccc2)c(C(=O)c2ccccc2)s1)c1ccc(S(=O)(=O)N2CCCC2)cc1,n,n,n,72,n,n
COc1ccc2cc(C(=O)NC3CCCCC3)c(=O)oc2c1,n,x,n,n,80.8,x
C[C@@H]1CN([C@@H](C)CO)C(=O)Cc2cc(NC(=O)Cc3cn(C)c4ccccc34)ccc2O[C@H]1CN(C)C(=O)Nc1cccc2ccccc12,n,x,x,x,x,n
CC(C)(C)OC(=O)[C@H](Cc1ccccc1)NC(=O)c1nc[nH]c1C(=O)NCc1ccccc1,n,n,n,n,n,n
O=C(NCc1ccco1)c1ccccc1NS(=O)(=O)c1ccc(Cl)s1,x,n,n,n,n,x
COc1ccc(-n2c(-c3cc(-c4ccccc4)sc3N)n[nH]c2=S)cc1,n,n,n,n,n,n
C[C@H](CO)N1C[C@H](C)[C@H](CN(C)Cc2ccncc2)Oc2c(NS(=O)(=O)c3cn(C)cn3)cccc2C1=O,n,n,x,x,x,n
C[C@@H]1CN([C@H](C)CO)C(=O)c2cc(NS(=O)(=O)c3ccc(Cl)cc3)ccc2O[C@@H](C)CCCCO[C@H]1CN(C)C(=O)C1CCCCC1,n,85,x,x,x,n
O=C(CCc1ccc(Oc2cc([N+](=O)[O-])cc([N+](=O)[O-])c2)cc1)Nc1cccc(Cl)c1,n,n,n,59,n,x
O=c1c(Cl)c(Cl)cnn1Cc1nnc(-c2ccc(Cl)cc2)o1,103.9,n,52.4,86.3,n,n
Cc1cc(C(=O)COC(=O)C2COc3ccccc3O2)c(C)n1CC1CCCO1 (stereo not drawn),x,n,n,n,n,x
C[C@@H]1CN([C@H](C)CO)C(=O)Cc2cc(NC(=O)Nc3ccc(F)cc3)ccc2O[C@H]1CN(C)C(=O)Nc1ccc(C(F)(F)F)cc1,n,80,x,x,x,n
Cc1nc2sc(-c3ccccc3)cc2c(=O)[nH]1,n,x,n,57,n,n
C[C@H](CO)N1C[C@H](C)[C@H](CN(C)Cc2ccc(C(F)(F)F)cc2)OCCCC[C@H](C)Oc2ccc(NC(=O)NC3CCCCC3)cc2C1=O,n,91,x,x,x,n
COc1ccc(S(=O)(=O)Nc2ccc3c(c2)CC(=O)N([C@@H](C)CO)C[C@H](C)[C@@H](CN(C)CC2CCCCC2)O3)cc1,n,x,x,x,x,n
CC(=O)Nc1ccc2c(c1)C(=O)N(C)[C@H]1CC[C@H](CC(=O)Nc3ccccc3Cl)O[C@@H]1CO2,n,n,x,x,x,n
O=C(O)c1cccnc1,n,n,n,n,85,n
COc1ccc2c3c([nH]c2c1)[C@@H](CO)N(C(=O)c1cccnc1)CC31CCN(C(=O)NC(C)C)CC1,n,x,x,x,x,n
NC(=O)COc1ccccc1C1=NO[C@@](CC(=O)O)(C(=O)Nc2ccc3c(c2)OCCO3)C1,n,n,n,n,x,n
CCN(CC)C(=O)C1CCCN(c2ncnc3c2cnn3-c2cccc(C)c2)C1 (stereo not drawn),x,x,n,50.3,n,x
Cc1ccc2oc(-c3cccc(NC(=S)NC(=O)c4cccs4)c3)nc2c1,n,n,n,n,n,n
CCN1CCN(c2ncnc3c2cnn3-c2ccccc2)CC1,n,n,n,n,n,n
Cc1ccc(/C=C/C(=O)NCCc2ccccc2)o1,n,n,n,66.9,n,n
SMILES,LGR2 inh,PAX8 inh HTS,TROY NFkB inh,TWEAK Fn14 block,LMP1 NFkB inh,EWS-Fli block
C[C@@H]1CN([C@@H](C)CO)C(=O)c2cc(NC(=O)c3ccccc3)ccc2O[C@@H](C)CCCCO[C@H]1CN(C)Cc1ccc(C(F)(F)F)cc1,n,88,x,x,x,n
CC(=O)Nc1cccc(-c2ccnc3c2CC(C)(C(=O)Nc2cccc(Oc4ccccc4)c2)O3)c1 (stereo not drawn),n,64,n,n,x,n
Cc1ccc(NC(=O)c2ccccc2NS(=O)(=O)c2ccc(Cl)s2)cc1,n,n,n,58,n,n
O=[N+]([O-])c1ccc(Sc2nnnn2-c2ccccc2)nc1,68,78,x,x,x,n
O=C(NCCc1ccc(Cl)cc1)C12CC3CC(CC(O)(C3)C1)C2,n,n,n,n,58.2,n
C[C@@H]1CN([C@@H](C)CO)C(=O)c2cc(C#CC3(O)CCCC3)cnc2O[C@@H]1CN(C)C(=O)Nc1ccc2c(c1)OCO2,n,x,x,x,x,n
C[C@H](O)C#Cc1cnc2c(c1)C(=O)N([C@H](C)CO)C[C@@H](C)[C@H](CN(C)Cc1ccc(-c3ccccc3)cc1)O2,n,n,x,x,x,n
COc1ccc(CCNC(=O)C2COc3ccccc3O2)cc1OC (stereo not drawn),n,n,n,93,n,n
COC1(OC)C=CC(=O)C=C1NC(=O)c1ccccc1OC(C)=O,n,68.8,n,63.4,n,55.2
Cc1cc(C)c(C(=O)/C=C/C=C/c2ccccc2)c(=O)[nH]1,n,n,n,n,n,x
O=C(Nc1nc2c(s1)CCCC2)c1cccs1,x,x,n,57,n,x
NC(=O)c1sc2nc(-c3ccccc3)c3c(c2c1N)CCCC3,n,n,n,n,n,n
COc1ccc(NC(=O)Nc2cccc3c2O[C@@H](CN(C)C(=O)Nc2ccccc2)[C@H](C)CN([C@@H](C)CO)C3=O)cc1,n,x,x,x,x,n
Cc1ccccc1N=C1N=C(N)c2ccccc21,n,138,n,n,n,n
Cc1ccc(S(=O)(=O)Nc2ccc(O)c(Sc3ncn[nH]3)c2)cc1,n,n,n,n,n,n
Cc1ccc(-c2ccc(C3[C@H]4CNC[C@@H]3N4C(=O)Nc3ccc(F)cc3)cc2)cc1 (stereo partly drawn),n,n,x,x,x,62.0!
CC(c1ccccc1)N1C(=O)c2ccc(C(=O)Nc3ccccc3C(=O)O)cc2C1=O (stereo not drawn),n,x,n,n,n,n
Cc1cc(C(=O)COC(=O)c2ccccc2NCCO)c(C)n1CC1CCCO1 (stereo not drawn),n,n,n,62,n,n
CNC(=O)C[C@@H]1CC[C@H]2[C@@H](COc3ccc(NC(=O)Nc4c(C)noc4C)cc3C(=O)N2C)O1,n,n,x,x,x,n
CC=Cc1ccc2n(c1=O)C[C@H]1[C@H](CO)[C@@H](C(=O)N[C@@H](C)c3ccccc3)[C@@H]2N1Cc1ccncc1 (mixture of isomers),n,n,x,x,x,n
COC(=O)[C@@]1(CCS(=O)(=O)c2ccccc2)COC(c2ccc(OCCCO)cc2)=N1,x,n,x,x,x,80
